Laboratory results from publication PMC7862700, “An all-to-all approach to the identification of sequence-specific readers for epigenetic DNA modifications on cytosine”.

Experiments:
Assay in all cases: DAPPL (digital affinity profiling via proximity ligation, sequencing); 10 mM Tris-HCl pH 7.5, 50 mM NaCl, 1 mM DTT, 4% glycerol, room temperature, 30 min; GST-TFs on glutathione beads, 16-mer random dsDNA library, 0.1% formaldehyde crosslink after washing; high values mean tight binding
Settings in all cases: protein: recombinant; tags: N-terminal GST; dsDNA, one strand shown
[1] = target: T1, ERF (Homo sapiens, UniProt P50548 1-548)
T1 sequence: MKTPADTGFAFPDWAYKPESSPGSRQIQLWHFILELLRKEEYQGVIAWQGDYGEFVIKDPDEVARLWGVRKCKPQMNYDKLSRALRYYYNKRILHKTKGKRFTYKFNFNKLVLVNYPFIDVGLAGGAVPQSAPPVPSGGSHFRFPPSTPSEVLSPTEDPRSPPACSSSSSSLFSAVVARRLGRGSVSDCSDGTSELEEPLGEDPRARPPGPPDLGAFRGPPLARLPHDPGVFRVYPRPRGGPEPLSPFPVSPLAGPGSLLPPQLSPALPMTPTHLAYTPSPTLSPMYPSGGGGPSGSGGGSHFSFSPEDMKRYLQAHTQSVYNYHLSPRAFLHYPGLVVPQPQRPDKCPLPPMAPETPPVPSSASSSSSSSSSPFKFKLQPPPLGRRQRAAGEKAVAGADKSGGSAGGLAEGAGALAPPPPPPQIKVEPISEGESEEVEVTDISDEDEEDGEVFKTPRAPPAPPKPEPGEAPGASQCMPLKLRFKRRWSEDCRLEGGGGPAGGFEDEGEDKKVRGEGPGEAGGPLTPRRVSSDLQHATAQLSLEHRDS
How it was run: (§1)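 The binding signal reported is, for every hexamer, its read frequency for a factor over its read frequency for the tag-only sample. Reads came from pools of yeast-expressed, GST-fused human transcription factors on glutathione beads, barcoded with DNA and mixed with that sample, which were incubated with 200 nmole of a random double-stranded 16-mer DNA library in Tris/NaCl/DTT/glycerol buffer at room temperature for 30 min. After washing, the pools were crosslinked with 0.1% formaldehyde, proximity-ligated with BsaI/T4 ligase for 1 h at 37 °C, PCR-amplified and sequenced on an Illumina NextSeq500.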

[2] = target: T2, ETV3L (Homo sapiens, UniProt Q6ZN32 1-361)
T2 sequence: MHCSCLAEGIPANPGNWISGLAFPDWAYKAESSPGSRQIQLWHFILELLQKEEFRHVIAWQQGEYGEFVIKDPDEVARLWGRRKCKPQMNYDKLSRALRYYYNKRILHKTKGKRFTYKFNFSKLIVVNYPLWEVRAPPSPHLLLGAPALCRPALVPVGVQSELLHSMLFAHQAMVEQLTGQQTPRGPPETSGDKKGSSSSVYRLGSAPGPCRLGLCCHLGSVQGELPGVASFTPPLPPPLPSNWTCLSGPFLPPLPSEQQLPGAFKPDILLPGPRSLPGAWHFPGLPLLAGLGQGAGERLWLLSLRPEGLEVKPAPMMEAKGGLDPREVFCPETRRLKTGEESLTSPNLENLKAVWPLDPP
How it was run: as §1

[3] = target: T3, ETS2 (Homo sapiens, UniProt P15036 1-469)
T3 sequence: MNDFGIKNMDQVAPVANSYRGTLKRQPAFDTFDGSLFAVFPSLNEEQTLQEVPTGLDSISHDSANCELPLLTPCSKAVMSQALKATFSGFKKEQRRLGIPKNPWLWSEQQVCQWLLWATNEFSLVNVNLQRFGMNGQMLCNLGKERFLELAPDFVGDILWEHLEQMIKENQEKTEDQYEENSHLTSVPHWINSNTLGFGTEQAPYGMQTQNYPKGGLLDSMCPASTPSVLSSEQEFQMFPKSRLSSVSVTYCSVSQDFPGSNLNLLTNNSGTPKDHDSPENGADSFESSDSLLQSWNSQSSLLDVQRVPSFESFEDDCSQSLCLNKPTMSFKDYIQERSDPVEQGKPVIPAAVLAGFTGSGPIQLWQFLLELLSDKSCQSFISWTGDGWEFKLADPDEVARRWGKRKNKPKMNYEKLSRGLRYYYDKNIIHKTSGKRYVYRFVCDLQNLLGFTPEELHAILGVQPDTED
How it was run: as §1

[4] = target: T4, SPDEF (Homo sapiens, UniProt O95238 1-335)
T4 sequence: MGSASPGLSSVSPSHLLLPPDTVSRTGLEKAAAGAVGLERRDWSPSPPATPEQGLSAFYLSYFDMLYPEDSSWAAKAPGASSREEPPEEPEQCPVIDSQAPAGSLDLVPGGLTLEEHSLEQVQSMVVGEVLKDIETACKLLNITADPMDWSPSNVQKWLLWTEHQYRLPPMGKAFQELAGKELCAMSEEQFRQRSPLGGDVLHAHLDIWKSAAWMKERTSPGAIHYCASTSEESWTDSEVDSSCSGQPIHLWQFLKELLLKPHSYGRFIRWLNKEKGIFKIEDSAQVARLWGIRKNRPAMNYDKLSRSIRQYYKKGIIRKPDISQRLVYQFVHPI
How it was run: as §1

[5] = target: T5, ETV7 (Homo sapiens, UniProt Q9Y603 1-341)
T5 sequence: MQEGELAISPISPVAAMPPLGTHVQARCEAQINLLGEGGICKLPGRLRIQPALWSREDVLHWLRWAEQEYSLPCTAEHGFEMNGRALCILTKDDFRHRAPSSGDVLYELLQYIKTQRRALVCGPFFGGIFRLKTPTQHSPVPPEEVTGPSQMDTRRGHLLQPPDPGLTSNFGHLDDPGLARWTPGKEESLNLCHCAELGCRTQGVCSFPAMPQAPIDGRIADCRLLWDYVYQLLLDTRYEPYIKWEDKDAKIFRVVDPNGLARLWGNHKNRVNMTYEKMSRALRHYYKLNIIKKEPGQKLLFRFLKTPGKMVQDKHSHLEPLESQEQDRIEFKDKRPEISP
How it was run: as §1

[6] = target: T6, ELF5 (Homo sapiens, UniProt Q9UKW6-2 1-255)
T6 sequence: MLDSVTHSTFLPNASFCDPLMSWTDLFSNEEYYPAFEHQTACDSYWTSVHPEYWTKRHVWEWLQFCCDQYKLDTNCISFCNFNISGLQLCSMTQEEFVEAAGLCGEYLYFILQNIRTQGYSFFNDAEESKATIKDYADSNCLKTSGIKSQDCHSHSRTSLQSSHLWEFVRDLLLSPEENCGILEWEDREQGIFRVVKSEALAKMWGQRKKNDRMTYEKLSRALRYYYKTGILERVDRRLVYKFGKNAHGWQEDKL
How it was run: as §1

[7] = target: T7, ETV3 (Homo sapiens, UniProt P41162-2 1-143)
T7 sequence: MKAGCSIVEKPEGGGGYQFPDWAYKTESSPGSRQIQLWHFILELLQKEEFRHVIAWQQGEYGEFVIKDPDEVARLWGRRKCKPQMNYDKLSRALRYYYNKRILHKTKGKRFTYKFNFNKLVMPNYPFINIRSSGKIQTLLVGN
How it was run: as §1

[8] = target: ETV6 (Homo sapiens, UniProt P41212 1-452)
Chain of ETV6 (P41212 whole entry): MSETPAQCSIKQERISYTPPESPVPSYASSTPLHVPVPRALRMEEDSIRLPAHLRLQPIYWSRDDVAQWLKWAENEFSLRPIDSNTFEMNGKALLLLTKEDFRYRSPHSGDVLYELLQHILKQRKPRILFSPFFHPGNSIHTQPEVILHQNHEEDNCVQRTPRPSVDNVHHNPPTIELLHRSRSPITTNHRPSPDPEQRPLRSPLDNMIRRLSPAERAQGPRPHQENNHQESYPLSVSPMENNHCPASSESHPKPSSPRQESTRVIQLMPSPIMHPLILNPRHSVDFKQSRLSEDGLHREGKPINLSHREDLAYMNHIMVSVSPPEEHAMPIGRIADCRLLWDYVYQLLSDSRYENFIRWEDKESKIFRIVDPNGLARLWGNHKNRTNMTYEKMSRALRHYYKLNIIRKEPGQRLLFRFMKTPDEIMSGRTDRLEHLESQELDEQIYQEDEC
How it was run: as §1

Sequence | binding signal [1] | binding signal [2] | binding signal [3] | binding signal [4] | binding signal [5] | binding signal [6] | binding signal [7] | binding signal [8]
CCGACC | 1.59 fold enrichment (6-mer frequency, TF over GST control) | 1.67 fold enrichment (6-mer frequency, TF over GST control) | 1.49 fold enrichment (6-mer frequency, TF over GST control) | 1.54 fold enrichment (6-mer frequency, TF over GST control) | 1.55 fold enrichment (6-mer frequency, TF over GST control) | 1.48 fold enrichment (6-mer frequency, TF over GST control) | 1.46 fold enrichment (6-mer frequency, TF over GST control) | 1.67 fold enrichment (6-mer frequency, TF over GST control)
TATTAA | 1.22 fold enrichment (6-mer frequency, TF over GST control) | 1.18 fold enrichment (6-mer frequency, TF over GST control) | 1.17 fold enrichment (6-mer frequency, TF over GST control) | 1.18 fold enrichment (6-mer frequency, TF over GST control) | 1.15 fold enrichment (6-mer frequency, TF over GST control) | 1.13 fold enrichment (6-mer frequency, TF over GST control) | 1.16 fold enrichment (6-mer frequency, TF over GST control) | 1.12 fold enrichment (6-mer frequency, TF over GST control)
TCCATT | 1.23 fold enrichment (6-mer frequency, TF over GST control) | 1.22 fold enrichment (6-mer frequency, TF over GST control) | 1.28 fold enrichment (6-mer frequency, TF over GST control) | 1.2 fold enrichment (6-mer frequency, TF over GST control) | 1.26 fold enrichment (6-mer frequency, TF over GST control) | 1.2 fold enrichment (6-mer frequency, TF over GST control) | 1.37 fold enrichment (6-mer frequency, TF over GST control) | 1.29 fold enrichment (6-mer frequency, TF over GST control)
GATGGC | 1.4 fold enrichment (6-mer frequency, TF over GST control) | 1.3 fold enrichment (6-mer frequency, TF over GST control) | 1.27 fold enrichment (6-mer frequency, TF over GST control) | 1.29 fold enrichment (6-mer frequency, TF over GST control) | 1.26 fold enrichment (6-mer frequency, TF over GST control) | 1.3 fold enrichment (6-mer frequency, TF over GST control) | 1.3 fold enrichment (6-mer frequency, TF over GST control) | 1.31 fold enrichment (6-mer frequency, TF over GST control)
TTAGCT | 1.2 fold enrichment (6-mer frequency, TF over GST control) | 1.16 fold enrichment (6-mer frequency, TF over GST control) | 1.26 fold enrichment (6-mer frequency, TF over GST control) | 1.08 fold enrichment (6-mer frequency, TF over GST control) | 1.17 fold enrichment (6-mer frequency, TF over GST control) | 1.13 fold enrichment (6-mer frequency, TF over GST control) | 1.19 fold enrichment (6-mer frequency, TF over GST control) | 1.26 fold enrichment (6-mer frequency, TF over GST control)
ACTTTG | 1.25 fold enrichment (6-mer frequency, TF over GST control) | 1.2 fold enrichment (6-mer frequency, TF over GST control) | 1.18 fold enrichment (6-mer frequency, TF over GST control) | 1.14 fold enrichment (6-mer frequency, TF over GST control) | 1.11 fold enrichment (6-mer frequency, TF over GST control) | 1.25 fold enrichment (6-mer frequency, TF over GST control) | 1.42 fold enrichment (6-mer frequency, TF over GST control) | 1.18 fold enrichment (6-mer frequency, TF over GST control)
ACTCAA | 1.16 fold enrichment (6-mer frequency, TF over GST control) | 1.21 fold enrichment (6-mer frequency, TF over GST control) | 1.23 fold enrichment (6-mer frequency, TF over GST control) | 1.16 fold enrichment (6-mer frequency, TF over GST control) | 1.05 fold enrichment (6-mer frequency, TF over GST control) | 1.15 fold enrichment (6-mer frequency, TF over GST control) | 1.13 fold enrichment (6-mer frequency, TF over GST control) | 1.26 fold enrichment (6-mer frequency, TF over GST control)
TCCGCA | 1.95 fold enrichment (6-mer frequency, TF over GST control) | 2.08 fold enrichment (6-mer frequency, TF over GST control) | 2.26 fold enrichment (6-mer frequency, TF over GST control) | 2.24 fold enrichment (6-mer frequency, TF over GST control) | 1.98 fold enrichment (6-mer frequency, TF over GST control) | 2.61 fold enrichment (6-mer frequency, TF over GST control) | 2.27 fold enrichment (6-mer frequency, TF over GST control) | 2.18 fold enrichment (6-mer frequency, TF over GST control)
TACGTA | 1.3 fold enrichment (6-mer frequency, TF over GST control) | 1.38 fold enrichment (6-mer frequency, TF over GST control) | 1.42 fold enrichment (6-mer frequency, TF over GST control) | 1.35 fold enrichment (6-mer frequency, TF over GST control) | 1.15 fold enrichment (6-mer frequency, TF over GST control) | 1.31 fold enrichment (6-mer frequency, TF over GST control) | 1.37 fold enrichment (6-mer frequency, TF over GST control) | 1.32 fold enrichment (6-mer frequency, TF over GST control)
ATACAT | 1.27 fold enrichment (6-mer frequency, TF over GST control) | 1.2 fold enrichment (6-mer frequency, TF over GST control) | 1.24 fold enrichment (6-mer frequency, TF over GST control) | 1.6 fold enrichment (6-mer frequency, TF over GST control) | 1.36 fold enrichment (6-mer frequency, TF over GST control) | 1.29 fold enrichment (6-mer frequency, TF over GST control) | 1.26 fold enrichment (6-mer frequency, TF over GST control) | 1.28 fold enrichment (6-mer frequency, TF over GST control)
TATAAA | 1.25 fold enrichment (6-mer frequency, TF over GST control) | 1.15 fold enrichment (6-mer frequency, TF over GST control) | 1.27 fold enrichment (6-mer frequency, TF over GST control) | 1.21 fold enrichment (6-mer frequency, TF over GST control) | 1.12 fold enrichment (6-mer frequency, TF over GST control) | 1.24 fold enrichment (6-mer frequency, TF over GST control) | 1.24 fold enrichment (6-mer frequency, TF over GST control) | 1.21 fold enrichment (6-mer frequency, TF over GST control)
TCTTGA | 1.49 fold enrichment (6-mer frequency, TF over GST control) | 1.32 fold enrichment (6-mer frequency, TF over GST control) | 1.28 fold enrichment (6-mer frequency, TF over GST control) | 1.25 fold enrichment (6-mer frequency, TF over GST control) | 1.22 fold enrichment (6-mer frequency, TF over GST control) | 1.3 fold enrichment (6-mer frequency, TF over GST control) | 1.18 fold enrichment (6-mer frequency, TF over GST control) | 1.24 fold enrichment (6-mer frequency, TF over GST control)
